This is a sample that favours compounds with a hit; in the whole collection about 2.4% have one here.
CHRM1 PAM: potentiates human M1 receptor response to acetylcholine; AID 588819; 360,000 compounds, 0.088% hits; activation, % at 3 µM; CHO-K1 hM1, Fluo-8 calcium fluorescence, ACh EC20; 0% = ACh EC20, 100% = maximal ACh; P11229; in the data active = activation above about 19%, passing the limit was not always enough
Target sequence (P11229 whole entry, looked up): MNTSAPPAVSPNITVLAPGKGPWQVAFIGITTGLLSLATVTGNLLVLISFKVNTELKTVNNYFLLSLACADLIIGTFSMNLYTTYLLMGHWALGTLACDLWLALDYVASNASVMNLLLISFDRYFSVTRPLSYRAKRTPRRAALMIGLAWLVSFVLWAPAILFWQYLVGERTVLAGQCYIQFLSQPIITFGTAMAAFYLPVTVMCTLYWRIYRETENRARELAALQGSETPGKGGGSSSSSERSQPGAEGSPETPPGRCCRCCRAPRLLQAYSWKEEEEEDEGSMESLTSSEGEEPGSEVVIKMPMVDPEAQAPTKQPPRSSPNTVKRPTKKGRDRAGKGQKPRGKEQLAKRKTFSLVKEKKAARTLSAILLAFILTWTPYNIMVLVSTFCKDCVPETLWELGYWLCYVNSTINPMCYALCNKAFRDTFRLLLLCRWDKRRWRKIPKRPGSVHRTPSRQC
CHO-K1 Ca ag: nonselective activator or artifact in parental CHO-K1 cells; activation, % at 3 µM; 360,000 compounds, 0.48% hits; Fluo-8 calcium fluorescence; scaled to maximal ATP response, vehicle zero; in the data active = activation above about 15%;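 note: untransfected CHO-K1 host cells lacking M1 receptor as counterscreen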
CHO-K1 Ca PAM: counter-screen for M1 PAMs: effect in parental CHO-K1 cells; 360,000 compounds, 0.02% hits; AID 602247; activation, % at 3 µM; ATP EC20, Fluo-8 calcium fluorescence; 0% at ATP EC20, 100% at ATP max;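 active = activation above the run cutoff, the mean activation of all test compounds plus 3 SD, cut at about 40% in these data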;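 note: peak over basal fluorescence ratio in a 140 s read after ATP addition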
CHRM1 agonist: human M1 muscarinic receptor agonism. P11229. CHO-K1 hM1, Fluo-8 calcium fluorescence, agonist mode; 0% DMSO, 100% acetylcholine EC100. activation, % at 3 µM. 360,000 compounds, 0.33% hits;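 active = activation above the run's mean compound activation plus 3 SD, cut at about 16% in these data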;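 note: peak over basal fluorescence ratio within a 140 s kinetic read after compound addition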
CHO-K1 Ca antag: M1 antagonist counterscreen hit in parental CHO-K1 cells; ATP-induced calcium, Fluo-8 fluorescence; inhibition, % at 3 µM; 360,000 compounds, 0.6% hits;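 active = inhibition above a per-plate cutoff, the plate's mean sample inhibition plus 3 SD, cut at about 24% in these data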
CHRM1 antagonist: human CHRM1 antagonism; P11229; CHO-K1 hM1, Fluo-8 calcium fluorescence, ACh EC80 antagonist; inhibition, % at 3 µM; 360,000 compounds, 1.3% hits; AID 588852;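 active = percent inhibition above its own plate's cutoff, namely the mean of that plate's compound wells plus 3 SD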;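 note: peak over basal fluorescence ratio during 140 s after agonist addition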
Of the large screens only hits and unclear results are named; the others gave an inactive call.

CC(=O)c1cccc(CN2CCCC(C(=O)c3ccc4c(c3)OCO4)C2)c1 (stereo not given)	CHRM1 antagonist 72
OC[C@@H]1CN(Cc2ccc(-c3ccccc3)cc2)C[C@H](n2cnc3c(NCc4ccco4)ncnc32)O1	CHO-K1 Ca antag 24.8
CC1(C)C(C=C(Cl)Cl)C1C(=O)N1CCN(Cc2ccccc2)CC1 (stereo not given)	CHRM1 antagonist 41.8
Cc1cc([N+](=O)[O-])ccc1NC(=O)c1cc2ccccc2o1	none
O=C(C[n+]1cc(-c2ccccc2)n2c1CCC2)c1cccs1	none
COc1cc(C)ccc1OCc1cc(C(=O)NC(c2ccccn2)C(F)(F)F)no1 (stereo not given)	CHO-K1 Ca antag 35
COc1cc2c(cc1NC(=S)Nc1ccccc1C)oc1ccccc12	CHRM1 PAM 25
C[C@@H]1COC(=O)[C@@H](CC(=O)OC(C)(C)C)C/C=C\C[C@H](CC(=O)NCCO)C(=O)N1	none
Cc1ccc(/C=C/C(=O)NCCCn2ccnc2)cc1	CHO-K1 Ca ag 18
Nc1ccccc1C(=O)NC(=O)Nc1ccc(Oc2ncc(Br)cn2)c(Cl)c1	none
CC1CCCCN1CC(=O)Nc1ccc(Oc2ccccc2)cc1 (stereo not given)	CHRM1 antagonist 69
COc1cc(/C=N/n2c(=S)[nH]nc(C)c2=O)cc([N+](=O)[O-])c1O	CHO-K1 Ca antag 25
CC(=O)Nc1ccc2c(c1)CN(c1cc(C)ccc1C)CO2	CHO-K1 Ca antag 24.8
CC1=CC2(C)C(C3C(C)=CC2(C)C(=O)C3(C)O)C(C)(O)C1=O (stereo not given)	none
CCO[C@H]1c2c(ccc3ccc(=O)oc23)OC(C)(C)[C@H]1O	none
CC1CCC(NC(=O)c2cc(S(=O)(=O)N(C)C)ccc2N2CCCC2)CC1 (stereo not given)	none
CC12CC3(C)CC(C)(C1)CC(C(=O)NCc1cccnc1)(C2)C3	none
FC(F)Sc1ccc(-n2cc(-c3ccccc3)[n+]3c2CCC3)cc1	CHRM1 antagonist 70
Cc1cccc(C(=O)NCC(=O)OCC(=O)c2cc(C)n(CC3CCCO3)c2C)c1 (stereo not given)	CHO-K1 Ca ag 17
N#CC1=C(N)N=C(SCc2cccc3ccccc23)C(C(N)=O)C12CCCCC2 (stereo not given)	none
O=C(O)/C=C/C(=O)N(CC1CCCO1)C1CC(=O)N(c2c(Cl)cccc2Cl)C1=O (stereo not given)	CHO-K1 Ca ag 17
COC(=O)C1=C(C)N(CCCC(=O)O)C(=O)NC1c1cccc(Cl)c1Cl (stereo not given)	none
Cc1ccc(N2CCN(CCc3nc4cc(NC(=O)c5ccco5)ccc4n3C)CC2)cc1	CHRM1 antagonist 25.1
CC(Nc1ccccc1N1CCCCC1)C(=O)N1CCc2ccccc21 (stereo not given)	none
Cc1cccc(-n2[nH]c(C)c(C=Nc3ccc4[nH]c(=O)[nH]c4c3)c2=O)c1	CHO-K1 Ca antag 28.4
COC(=O)CCC(=O)N1CCOCCOCCOCC1	CHO-K1 Ca ag 15.8
CN1CCCC(C#CC(O)(c2ccccc2)c2ccccc2)C1 (stereo not given)	CHRM1 antagonist 98.6
COc1ccc(N2C[C@H](C)[C@@H](CC(=O)Nc3ccc(Br)cc3)C2=O)cc1	CHO-K1 Ca antag 25
CC(=O)Nc1ccc(S(=O)(=O)N2CCN(c3cc(C)ccc3C)CC2)cc1	none
COc1cc(/C=C/C(=O)O)cc(S(=O)(=O)Nc2ccc3c(c2)OCO3)c1OC	none
COc1ccc(/C=C(\C#N)C(=O)NCc2cccnc2)cc1OC	none
CCOC(=O)C1CCCN(C(=O)Cc2ccc(OC)c(OC)c2)C1 (stereo not given)	none
CCC(CO)NCC(O)COCc1ccc2c(c1)OCO2 (stereo not given)	none
O=C(Nc1ccc(Br)cc1)c1ccc(F)c(S(=O)(=O)NCc2cccs2)c1	CHO-K1 Ca antag 28, CHRM1 antagonist 34
COc1cc(NC(=O)c2cccs2)c(C(=O)OCC(=O)c2cc(C)n(-c3ccc(F)cc3)c2C)cc1OC	CHO-K1 Ca ag 17
CC1CCc2nc3sc4c(c3c(N)c2C1)CCCC4 (stereo not given)	none
Cc1ccccc1OCCN1CCC(Cc2ccccc2)CC1	none
COc1ccccc1C(=O)Nc1ccc2c(c1)nc(CN1CCN(C(C)=O)CC1)n2C	CHO-K1 Ca antag 24
CCc1ccc(CNC(=O)C2CCN(S(=O)(=O)N3CCCCC3)CC2)cc1	none
CN(C(=O)COC(=O)CN1C(=O)c2cccc([N+](=O)[O-])c2C1=O)c1ccccc1	CHRM1 PAM 28
COc1ccc(-n2nc(C(=O)NCC(=O)N3CCN(c4ccccn4)CC3)c3ccccc3c2=O)cc1OC	CHRM1 antagonist 37
CN(C)c1ccc(-c2nn3c(C4CCCCC4)nnc3s2)cc1	CHO-K1 Ca antag 30
COC(=O)c1ccc(NC(=O)CS(=O)(=O)c2ccccc2)cc1	none
O=C(COc1ccc(Cl)cc1Cl)NNC(=S)NC(=O)c1ccco1	none
O=C(Nc1ccc2c(c1)OCO2)Nc1ccc(F)cc1F	none
O=C(c1ccco1)N1N=C(c2ccc3nccnc3c2)CC1c1ccccc1 (stereo not given)	CHO-K1 Ca PAM 47
CCCCNC(=O)C1(C)CCCCCN1Cc1cccc2c(OC)cc(C(=O)OCC)cc12 (stereo not given)	none
O=C(Nc1ccc(Cl)c(Cl)c1)Oc1ccc(NC(=O)c2ccco2)cc1	CHO-K1 Ca antag 34.0
NC(=O)CCN1CCN(CCOC2Cc3cc(Cl)ccc3Sc3ccccc32)CC1 (stereo not given)	none
CSc1nsc(SC)c1NC(=O)Nc1ccccn1	CHO-K1 Ca PAM 49
CCCCc1ccc(NC(=O)CSc2nc(=O)n(CCN(CC)CC)c3c2CCCC3)cc1	CHRM1 antagonist 66
Cc1nn(-c2ccccc2)c2ncc(C(=O)c3cc(Cl)ccc3O)cc12	none
CN1CCCN(C(=O)CC(c2ccccc2)c2ccccc2)CC1	CHRM1 antagonist 99.4
COc1cc(/C=N/n2nnnc2N)ccc1OCC(N)=O	none
Clc1ccc(OCCCN2CCCC2)cc1Cl	CHRM1 antagonist 38
Cn1c(=O)c2ccccc2n(Cc2cccc(F)c2)c1=O	none

Source: PubChem BioAssay
